# Source: PubChem BioAssay (NCATS)
# Records with an inconclusive call do not appear. Unmarked numbers belong to inactive results. Calls follow the shape of the full dose curve; tested in HEK293 reporter line.
# Assay: qHTS for Inhibitors of the Functional Ribonucleoprotein Complex (vRNP) of Lymphocytic Choriomeningitis Arenaviruses (LCMV): Viability assay - alamar blue signal for LCMV Primary Screen (AID 1347085); also: nearly all actives have a fitted effect of over 80% in size
# Conditions: alamar blue viability counter-screen, LCMV vRNP screen cells; series mostly up to 57.5 µM; activity change, negative = lower viability: at the top concentration
# % is scaled to controls: 0 for no effect and ±100 for the full control effect.
row,SMILES,"activity change, negative = lower viability"
1,O=c1ccc2ccc(O[C@@H]3O[C@H](CO[C@@H]4OC[C@](O)(CO)[C@H]4O)[C@@H](O)[C@H](O)[C@H]3O)cc2o1,7.73%
2,Cn1c(N2CCCCS2(=O)=O)nc(C(=O)NCc2ccc(F)cc2)c(O)c1=O,0.198%
3,CC[C@]1(O)C[C@@H]2CN(CCc3c([nH]c4ccccc34)[C@@](C(=O)OC)(c3cc4c(cc3OC)N(C=O)[C@@H]3C45CCN4CC=C[C@](CC)([C@H]45)[C@@H](OC(C)=O)[C@]3(O)C(=O)OC)C2)C1 (stereo not given in full),2.3%
4,COc1cc(O)c2c(=O)c3c(OC)c(O)ccc3oc2c1,-1.19%
5,CC(=O)N1CCN(c2ccc(OCc3nn(C)c(C)c3-c3cccc4c(CCCOc5cc(C)c(Cl)c(C)c5)c(C(=O)O)n(Cc5cccnc5)c34)cc2)CC1,10.3%
6,CC(C)=CCCC(C)CC=O (stereo not given),13.3% [at 115 µM]
7,CC(=O)c1ccccc1O,12.5% [at 115 µM]
8,C=C(C)c1cc2c(ccc3ccc(=O)oc32)o1,9.68%
9,CC(=O)O[C@@H]1[C@H](OC(=O)CC(C)C)c2c(ccc3ccc(=O)oc23)OC1(C)C,-13%
10,CC(=O)OCC1=C(C(=O)O)N2C(=O)[C@@H](NC(=O)Cc3ccccc3)[C@H]2SC1,14.5%
11,C/C(=N/N=C(\C)c1ccccc1O)c1ccccc1O,15.4%
12,COc1cc(C(C)=O)cc(OC)c1O,21.6%
13,Cc1ccc(C(C)C)cc1O,9.04% [at 115 µM]
14,NCCCCCN,27.3%
15,COc1cc2c(c(OC)c1OC)-c1c(cc3c(c1OC)OCO3)C1OC2[C@@H](C)[C@H]1C (stereo not given in full),-2.83%
16,C#C[C@]1(O)CC[C@H]2[C@@H]3CCC4=Cc5oncc5CC4(C)[C@H]3CCC21C (stereo not given in full),-31.6%
17,C#CCCCCCCCCCCCc1ccco1,-1.34%
18,CC/C=C\CCOC(=O)CC,5%
19,CCCCOC(=O)C(C)OC(=O)CCC (stereo not given),12.3% [at 115 µM]
20,O=C(O)CCC[C@H](O)\C=C/C=C/C=C/[C@H](O)C/C=C\CCCCCO,-25.2% [at 0.757 µM]

row,SMILES,"activity change, negative = lower viability"
1,COc1cc(C(=O)O)cc(OC)c1OC,3.46%
2,CC1=CC(=O)O[C@@H]1[C@@]1(C)C[C@H]2OC(=O)C[C@H]3[C@@H](C)C(=O)C(O)=C1[C@@]23CO,-4.29%
3,CCCCN(CCCC)CC(O)c1cc(Cl)cc2c1-c1ccc(Cl)cc1C2=Cc1ccc(Cl)cc1 (stereo not given),1.34%
4,CCCCCC(=O)OCC,-6.17% [at 115 µM]
5,O=c1c(-c2ccc(O)cc2)coc2cc(OC3OC(CO)C(O)C(O)C3O)ccc12 (stereo not given),9.38%
6,C=C1[C@@H](OC(C)=O)CC[C@]2(C)[C@@H]1C[C@@H]1C[C@H](OC(C)=O)C(C)=C([C@@H](OC(C)=O)[C@@H]2OC(C)=O)C1(C)C,13.4%
7,CS(C)(=O)=O,1.76%
8,Cc1nc(C)c(C)nc1C,4.82% [at 115 µM]
9,CCCCCc1ccco1,-2.09%
10,O=c1c(O)c(-c2ccccc2O)oc2cc(O)cc(O)c12,7.72%
11,CC1=C[C@H](O)CC(C)(C)[C@H]1/C=C/C(C)=C/C=C/C(C)=C/C=C/C=C(C)/C=C/C=C(C)/C=C/C1=C(C)C[C@@H](O)CC1(C)C,8.35%
12,C=CC(O)CCCCC (stereo not given),8.52% [at 115 µM]
13,CC(O)[C@H]1CC[C@H]2[C@@H]3CC[C@H]4C[C@@H](O)CC[C@]4(C)[C@H]3C(=O)C[C@]12C (stereo not given in full),-1.3%
14,COc1cc2cc(Oc3ccc4ccc(=O)oc4c3)c(=O)oc2cc1OC(C)=O,15.4%
15,OC[C@H]1O[C@@H](OC[C@H]2O[C@@H](O)[C@H](O)[C@@H](O)[C@@H]2O)[C@H](O)[C@@H](O)[C@@H]1O,15.4%
16,CCCCCCOC(=O)CCCCC,-32.2% [at 115 µM]
17,C[C@@H]1CCN(C(=O)CC#N)C[C@H]1N(C)c1ncnc2[nH]ccc12,4.21%
18,C/C=C(/CC[C@@H](C)[C@H]1CC[C@H]2C3=CC[C@H]4[C@H](C)[C@@H](O)CC[C@]4(C)[C@H]3CC[C@]12C)C(C)C,3.23%
19,CC(=O)CCC1=C(C)CCCC1(C)C,-9.45% [at 115 µM]
20,COc1cc(-c2ccccc2)nc2ccccc12,0.0704%
